Source: PubChem BioAssay (EPA / NIEHS)
The source made the active and inactive calls. The calls were made as follows: active = hit-call score of the fitted dose curve at least 0.9, where 1 is the maximum; inactive = score below 0.9.

Columns and labels:
[1] = read-out: Macrophage colony-stimulating factor (MCSF), CSF1 (gene 1435); experiment: BSK_hDFCGF_MCSF: BioMAP Diversity Plus: hDFCGF Assay for Macrophage colony-stimulating factor (MCSF) Biomarker Activity (AID 2283060); details: primary human foreskin fibroblasts; actives raise or lower the signal
How it was run: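 M-CSF levels read by ELISA at 24 h post-dosing in human skin fibroblasts. Parallel cultures stained with SRB assessed cytotoxicity at the same time point; response fitted in both directions against the DMSO baseline.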

[2] = BSK_hDFCGF_SRB: Viability Assessment in the BioMAP Diversity Plus: hDFCGF Assay (AID 2283061); details: primary human foreskin fibroblasts;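 also: cells exposed to compound for 24 h before the read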
How it was run: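 Viability was read as total protein: after 10% TCA fixation, wells were stained with 0.1% sulforhodamine B and read at 560 nm. Primary human foreskin fibroblasts were dosed for 24 h, with bidirectional fitting versus DMSO.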

[3] = read-out: TIMP metallopeptidase inhibitor 1 (TIMP1), TIMP1 (gene 7076); experiment: BSK_hDFCGF_TIMP1: BioMAP Diversity Plus: hDFCGF Assay for TIMP metallopeptidase inhibitor 1 (TIMP1) Biomarker Activity (AID 2283062); details: primary human foreskin fibroblasts; actives raise or lower the signal
How it was run: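 TIMP-1 measured by ELISA 24 h after chemical dosing of primary human skin fibroblasts, with gain or loss fitted relative to DMSO. Parallel SRB staining (560 nm) monitored overt cytotoxicity.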

[4] = read-out: Monokine induced gamma interferon (MIG), CXCL9 (gene 4283); experiment: BSK_hDFCGF_MIG: BioMAP Diversity Plus: hDFCGF Assay for Monokine induced gamma interferon (MIG) Biomarker Activity (AID 2283063); details: primary human foreskin fibroblasts; actives raise or lower the signal
How it was run: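 Human primary foreskin fibroblasts in the hDFCGF system, exposed to test chemical for 24 h; MIG measured by ELISA. Bidirectional curve fitting against DMSO negative control as activity baseline.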

[5] = read-out: Matrix Metallopeptidase 1 (MMP1), MMP1 (gene 4312); experiment: BSK_hDFCGF_MMP1: BioMAP Diversity Plus: hDFCGF Assay for Matrix Metallopeptidase 1 (MMP1) Biomarker Activity (AID 2283064); details: primary human foreskin fibroblasts; actives raise or lower the signal
How it was run: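 ELISA read-out of MMP1 from human foreskin fibroblasts (primary skin cells), 24 h post-dose. Gain or loss of signal was fitted bidirectionally versus DMSO negative control; cytotoxicity was checked by SRB in parallel cultures.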

[6] = read-out: Vascular cell adhesion molecule 1 (VCAM1), VCAM1 (gene 7412); experiment: BSK_hDFCGF_VCAM1: BioMAP Diversity Plus: hDFCGF Assay for Vascular cell adhesion molecule 1 (VCAM1) Biomarker Activity (AID 2283065); details: primary human foreskin fibroblasts; actives raise or lower the signal;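 as to AC50: VCAM-1 protein level quantified by ELISA after 24 h chemical exposure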
How it was run: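 ELISA readout of VCAM-1 on human dermal fibroblast primary cultures, 24 h after chemical exposure. Gain or loss of signal fitted in both directions against DMSO baseline.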

[7] = read-out: Plasminogen activator inhibitor-1 (PAI1), SERPINE1 (gene 5054); experiment: BSK_hDFCGF_PAI1: BioMAP Diversity Plus: hDFCGF Assay for Plasminogen activator inhibitor-1 (PAI1) Biomarker Activity (AID 2283066); details: primary human foreskin fibroblasts; actives raise or lower the signal
How it was run: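 PAI-1 levels in human dermal foreskin fibroblasts were quantified by ELISA 24 h after dosing, with gain or loss analysed against DMSO. Overt cytotoxicity was checked by sulforhodamine B total-protein staining in parallel cultures.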

[8] = read-out: Intercellular Adhesion Molecule 1 (ICAM1), ICAM1 (gene 3383); experiment: BSK_KF3CT_ICAM1: BioMAP Diversity Plus: KF3CT Assay for Intercellular Adhesion Molecule 1 (ICAM1) Biomarker Activity (AID 2283067); details: primary human keratinocytes with fibroblasts; actives raise or lower the signal
How it was run: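 Cell-surface ICAM-1 was measured by ELISA 24 h after dosing primary human skin keratinocytes co-cultured with fibroblasts. Parallel SRB staining tracked overt cytotoxicity. Gain or loss of signal was fitted relative to DMSO.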

[9] = read-out: Interferon-gamma inducible Protein 10 (IP10), CXCL10 (gene 3627); experiment: BSK_KF3CT_IP10: BioMAP Diversity Plus: KF3CT Assay for Interferon-gamma inducible Protein 10 (IP10) Biomarker Activity (AID 2283068); details: primary human keratinocytes with fibroblasts; actives raise or lower the signal
How it was run: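 Signal is secreted/surface IP-10 by ELISA in a human primary skin co-culture of keratinocytes and foreskin fibroblasts, taken 24 h post-dosing; DMSO served as negative control.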

[10] = BSK_KF3CT_SRB: Viability Assessment in the BioMAP Diversity Plus: KF3CT Assay (AID 2283069); details: primary human keratinocytes with fibroblasts;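 also: read 24 h after compound addition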
How it was run: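 SRB read-out at 560 nm (0.1% stain, TCA-fixed cells) gauges overt cytotoxicity in a human skin keratinocyte–fibroblast co-culture 24 h post-dosing. Signal change was fitted bidirectionally relative to DMSO control.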

[11] = read-out: TIMP metallopeptidase inhibitor 2 (TIMP2), TIMP2 (gene 7077); experiment: BSK_KF3CT_TIMP2: BioMAP Diversity Plus: KF3CT Assay for TIMP metallopeptidase inhibitor 2 (TIMP2) Biomarker Activity (AID 2283071); details: primary human keratinocytes with fibroblasts; actives raise or lower the signal
How it was run: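 TIMP-2 measured by ELISA at 24 h in human keratinocyte/fibroblast primary co-cultures exposed to chemicals. Both increases and decreases were fitted against DMSO. Parallel cultures were stained with SRB for total protein as an overt-cytotoxicity check.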

[12] = read-out: Transforming growth factor beta 1 (TGFb1), TGFB1 (gene 7040); experiment: BSK_KF3CT_TGFb1: BioMAP Diversity Plus: KF3CT Assay for Transforming growth factor beta 1 (TGFb1) Biomarker Activity (AID 2283072); details: primary human keratinocytes with fibroblasts; actives raise or lower the signal
How it was run: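 ELISA quantifies TGF-b1 at 24 h post-dose in a primary human skin co-culture of keratinocytes and fibroblasts, with gain or loss judged against DMSO. Parallel SRB total-protein staining flags overt cytotoxicity.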

[13] = read-out: C-C motif chemokine 2 (Homo sapiens) (UniProt P13500); experiment: BSK_KF3CT_MCP1: BioMAP Diversity Plus: KF3CT Assay for Monocyte Chemoattractant Protein 1 (MCP1/CCL2) Biomarker Activity (AID 2283073); details: primary human keratinocytes with fibroblasts; actives raise or lower the signal
How it was run: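 ELISA read-out of MCP-1, 24 h post-dose, in primary human skin keratinocytes co-cultured with fibroblasts. Parallel SRB staining monitors cytotoxicity; changes fitted both directions relative to DMSO.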

[14] = read-out: Matrix Metallopeptidase 9 (MMP9), MMP9 (gene 4318); experiment: BSK_KF3CT_MMP9: BioMAP Diversity Plus: KF3CT Assay for Matrix Metallopeptidase 9 (MMP9) Biomarker Activity (AID 2283074); details: primary human keratinocytes with fibroblasts; actives raise or lower the signal;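 as to AC50: MMP9 protein level quantified by ELISA in the co-culture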
How it was run: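 ELISA read-out of MMP-9 at 24 h post-dosing in a co-culture of human skin keratinocytes and foreskin fibroblasts. Gain or loss of signal was fitted in both directions against DMSO.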

[15] = read-out: urokinase plasminogen activator (uPA), PLAU (gene 5328); experiment: BSK_KF3CT_uPA: BioMAP Diversity Plus: KF3CT Assay for urokinase plasminogen activator (uPA) Biomarker Activity (AID 2283075); details: primary human keratinocytes with fibroblasts; actives raise or lower the signal
How it was run: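 Skin co-culture (keratinocytes + foreskin fibroblasts), human primary; 24 h post-dose; uPA by ELISA; gain/loss fit vs DMSO baseline.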

CD40, CD40 (gene 958) = experiment: BSK_LPS_CD40: BioMAP Diversity Plus: LPS Assay for CD40 Biomarker Activity (AID 2283076); details: primary human HUVEC with PBMC; actives raise or lower the signal
How it was run: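 In the LPS system of human endothelial cells with peripheral blood mononuclear cells, CD40 levels were read by ELISA 24 h post-treatment. Signal changes in either direction were fitted against the DMSO baseline, with parallel SRB protein staining.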

[16] = read-out: E-selectin (Homo sapiens) (UniProt P16581); experiment: BSK_LPS_Eselectin: BioMAP Diversity Plus: LPS Assay for Eselectin Biomarker Activity (AID 2283077); details: primary human HUVEC with PBMC; actives raise or lower the signal
How it was run: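 E-selectin ELISA on LPS-stimulated endothelial cell/PBMC co-cultures, read 24 h post-treatment; gains and losses fitted against DMSO. Parallel SRB staining (0.1% SRB after 10% TCA fixation, 560 nm) flags overt cytotoxicity.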

[17] = BSK_LPS_SRB: Viability Assessment in the BioMAP Diversity Plus: LPS Assay (AID 2283079); details: primary human HUVEC with PBMC;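 also: total protein by sulforhodamine B absorbance as a cytotoxicity measure; measured one day after compound addition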
How it was run: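 SRB viability endpoint: cells fixed with 10% TCA, stained with 0.1% SRB, read at 560 nm, 24 h post-dose. HUVEC/PBMC co-culture; signal change in either direction scored relative to DMSO.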

[18] = read-out: Interleukin-8 (IL8), CXCL8 (gene 3576); experiment: BSK_LPS_IL8: BioMAP Diversity Plus: LPS Assay for Interleukin-8 (IL8) Biomarker Activity (AID 2283078); details: primary human HUVEC with PBMC; actives raise or lower the signal
How it was run: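 ELISA read-out of IL-8 after 24 h chemical treatment of LPS-activated endothelial/PBMC human primary co-cultures. Changes either up or down relative to DMSO; overt cytotoxicity checked by sulforhodamine B staining in parallel wells.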

Measured: AC50

E-selectin (Homo sapiens), sequence (P16581 whole entry, looked up): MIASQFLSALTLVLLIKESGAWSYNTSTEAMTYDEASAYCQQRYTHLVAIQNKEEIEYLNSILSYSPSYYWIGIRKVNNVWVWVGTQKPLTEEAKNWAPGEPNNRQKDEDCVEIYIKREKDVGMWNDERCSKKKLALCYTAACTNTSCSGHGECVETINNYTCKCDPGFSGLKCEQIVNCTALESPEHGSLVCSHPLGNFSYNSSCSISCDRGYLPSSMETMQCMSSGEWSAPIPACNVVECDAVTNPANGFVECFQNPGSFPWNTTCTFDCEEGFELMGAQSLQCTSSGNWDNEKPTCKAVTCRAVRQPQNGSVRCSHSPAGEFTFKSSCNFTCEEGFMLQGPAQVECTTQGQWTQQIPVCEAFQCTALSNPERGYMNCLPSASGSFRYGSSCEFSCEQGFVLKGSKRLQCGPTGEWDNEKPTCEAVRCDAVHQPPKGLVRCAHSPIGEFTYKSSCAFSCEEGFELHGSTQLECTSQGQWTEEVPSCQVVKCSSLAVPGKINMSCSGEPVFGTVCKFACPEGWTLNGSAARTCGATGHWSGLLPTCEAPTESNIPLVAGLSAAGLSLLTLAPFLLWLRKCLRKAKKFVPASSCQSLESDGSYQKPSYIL

O[Si](c1ccccc1)(c1ccccc1)c1ccccc1
active: [1] 5.61 µM | [2] 5.35 µM | [7] 5.43 µM | [11] 10.3 µM | [12] 20 µM | [14] 6.74 µM | CD40, CD40 (gene 958) 24.4 µM | [17] 28.6 µM
inactive: [3] | [4] | [5] | [6] | [8] | [9] | [10] | [13] | [15] | [16]

FC(F)(F)C(F)(F)C(F)(F)N(C(F)(F)C(F)(F)C(F)(F)F)C(F)(F)C(F)(F)C(F)(F)F
inactive: [1] | [2] | [3] | [4] | [5] | [6] | [7] | [8] | [9] | [10] | [11] | [13] | [14] | [15] | CD40, CD40 (gene 958) | [16] | [18] | [17]

Oc1ccc(Nc2ccccc2)cc1
inactive: [1] | [2] | [3] | [4] | [5] | [8] | [9] | [10] | [11] | [13] | [14] | [15] | [16] | [18] | [17]
active: [6] 3.97 µM | [7] 17.1 µM | [12] 20 µM | CD40, CD40 (gene 958) 20 µM
